Inconclusive results are not listed. Values without a mark were called inactive. Activity calls are given as the source filed them. Calls follow the shape of the dose curve; as a rule, active = well fitted cell-killing curve with a large enough effect in the repeat runs; inconclusive = weak or mixed curves, or effect the other way; inactive = no such curve, though single readings can be large or run the other way.
experiment: qHTS assay to identify small molecule agonists of the farnesoid-X-receptor (FXR) signaling pathway - cell viability counter screen (AID 743218); conditions: FXR-bla HEK293T viability, CellTiter-Glo luminescence, 16 h; series mostly up to 62.6 µM; viability change, negative = cytotoxic: at the top concentration; also: nearly all actives have a fitted effect of over 45% in size
Outline: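 Parallel cytotoxicity test: compound-treated (16 h, 37 C) HEK 293T FXR-bla reporter cells were lysed with CellTiter-Glo and luminescence recorded.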
% is scaled to controls: 0 for no effect and ±100 for the full control effect; potency is read from the fitted curve at half-maximal effect.

Which “viability change, negative = cytotoxic” value does the source give for `Cc1nc(C)c(C)nc1C` here?
The value was 16.6%.

For `Cc1cc(C)c(C)c(O)c1`, which “viability change, negative = cytotoxic” value is on record?
Its value is 2.36%.

With `Cc1ccc(S(=O)(=O)NC(=O)NC2CCCC2)cc1` as the molecule, how does the “viability change, negative = cytotoxic” value read?
Its value is 9.93%.

With `OCCc1ccncc1` as the molecule, how does the “viability change, negative = cytotoxic” value read?
The value was -1.66%.

With `C=C(C)C(=O)OCCCCCCCCCCOC(=O)C(=C)C` as the molecule, how does the “viability change, negative = cytotoxic” value read?
The value was 23.6%.

With `CCC1=C(C)CN(C(=O)NCCc2ccc(S(=O)(=O)NC(=O)NC3CCC(C)CC3)cc2)C1=O` (configuration not stated) as the molecule, how does the “viability change, negative = cytotoxic” value read?
The value was 0.565%.

With `Cc1ccc(Cl)c(OCC(O)CNC(C)(C)C)c1` (configuration not stated) as the molecule, how does the “viability change, negative = cytotoxic” value read?
Its value is -23.3%.

For `O=C(C1CCCCC1)N1CC(=O)N2CCCc3ccccc3C2C1` (configuration not stated), which “viability change, negative = cytotoxic” value is on record?
The value was -12.1%.

Which “viability change, negative = cytotoxic” value does the source give for `N#CCCCC(C#N)CCC#N` (configuration not stated) here?
The value was 35.4%.

With `C[C@H](CN1CCCC1)C(=O)c1ccc(C(F)(F)F)cc1` as the molecule, how does the “viability change, negative = cytotoxic” value read?
The value was 4.06%.

Which “viability change, negative = cytotoxic” value does the source give for `Clc1nc2ccccc2nc1Cl` here?
The value was 24.6% [at 81.1 µM].

With `CC(C)NC(=O)c1ccccc1N` as the molecule, how does the “viability change, negative = cytotoxic” value read?
Its value is -16.4%.

With `CCCc1nc(C)c2c(=O)[nH]c(-c3cc(S(=O)(=O)N4CCN(CC)CC4)ccc3OCC)nn12` as the molecule, how does the “viability change, negative = cytotoxic” value read?
The value was 3.18%.

For `Cc1cccc(C)c1NC(=O)CN1CCCC1`, which “viability change, negative = cytotoxic” value is on record?
Its value is 0.764%.

For `CC(COc1ccccc1)NC(C)C(O)c1ccc(O)cc1` (configuration not stated), which “viability change, negative = cytotoxic” value is on record?
The value was -1.58%.

Which Potency does the source give for `NCCOCCOCCN` here?
The Potency was 6.92 µM (active).

Which “viability change, negative = cytotoxic” value does the source give for `C=CC(=O)OCCCCCCCCCC` here?
The value was 0.704%.

Which “viability change, negative = cytotoxic” value does the source give for `Nc1ccc(F)cc1F` here?
The value was 17.1% [at 81.1 µM].

Which “viability change, negative = cytotoxic” value does the source give for `O=c1[nH]nc(-c2ccc([N+](=O)[O-])o2)o1` here?
Its value is -20.8%.

With `CCN(CC)CC(=O)OCC(=O)[C@@]1(O)CC[C@H]2[C@@H]3CCC4=CC(=O)CC[C@]4(C)[C@H]3[C@@H](O)C[C@@]21C` as the molecule, how does the “viability change, negative = cytotoxic” value read?
The value was -13.5%.

For `CCOC(OCC)OCC`, which “viability change, negative = cytotoxic” value is on record?
Its value is -6.32%.

Which “viability change, negative = cytotoxic” value does the source give for `Cc1ccc2ccccc2c1[N+](=O)[O-]` here?
The value was -1.27%.

Which “viability change, negative = cytotoxic” value does the source give for `C=CC(C)CCC=C(C)C` (configuration not stated) here?
Its value is 15.7%.

With `COC(=O)/C=C/C(C)=C\C=C\C(C)=C\C=C\C=C(C)\C=C\C=C(C)\C=C\C(=O)O` as the molecule, how does the “viability change, negative = cytotoxic” value read?
The value was 7.85%.

With `CO[C@@H]1COCC[C@@H]1N[C@@H]1CC[C@@](C(=O)N2CCc3ncc(C(F)(F)F)cc3C2)(C(C)C)C1` as the molecule, how does the “viability change, negative = cytotoxic” value read?
Its value is 10.5%.

Which “viability change, negative = cytotoxic” value does the source give for `CCCC(=O)OCc1ccccc1` here?
Its value is -2.26%.

With `c1ccc(CCNc2nc(-c3ccccc3)cs2)cc1` as the molecule, how does the “viability change, negative = cytotoxic” value read?
Its value is 0.0082%.

For `C[C@]12CCC(=O)C=C1[C@@H]1C[C@@H]1[C@H]1[C@@H]3[C@@H]4C[C@@H]4[C@@]4(CCC(=O)O4)[C@@]3(C)CC[C@@H]12`, which “viability change, negative = cytotoxic” value is on record?
The value was -16.6%.

With `O=C(OC1C[C@H]2CC[C@@H](C1)[N+]21CCCC1)C(O)(c1ccccc1)c1ccccc1` (some centres not stated) as the molecule, how does the “viability change, negative = cytotoxic” value read?
Its value is 4.91%.

Which “viability change, negative = cytotoxic” value does the source give for `N#Cc1ccc(CC(=O)c2cccc(C(F)(F)F)c2)cc1` here?
Its value is 23.2%.

Which “viability change, negative = cytotoxic” value does the source give for `CC(CC(C#N)(c1ccccc1)C(C)C)N(C)C` (configuration not stated) here?
Its value is -10.9%.

With `O=C(NC1CCN(CCc2c[nH]c3ccccc23)CC1)c1ccccc1` as the molecule, how does the “viability change, negative = cytotoxic” value read?
Its value is -11.7%.

With `CCCCOC(=O)C(C)Oc1ccc(Oc2ccc(C(F)(F)F)cn2)cc1` (configuration not stated) as the molecule, how does the “viability change, negative = cytotoxic” value read?
Its value is 19%.

For `O=C(N[C@@H](Cc1ccccc1)[C@@H](O)C(=O)N1C[C@@H](O)[C@@H](O)C1)c1cc2cc(Cl)ccc2[nH]1`, which “viability change, negative = cytotoxic” value is on record?
The value was -15.2%.

For `CCOc1cc(OCC)c(C(C)=O)cc1OCC`, which “viability change, negative = cytotoxic” value is on record?
The value was 8.85%.

For `OCCOc1cccc(OCCO)c1`, which “viability change, negative = cytotoxic” value is on record?
The value was 1.5%.

With `CC(C)=CCC/C(C)=C/C=N/O` as the molecule, how does the “viability change, negative = cytotoxic” value read?
Its value is 16.5%.

From PubChem BioAssay (Tox21)
